# Test results published in PubChem BioAssay (NCATS).
# Values joined by “and” are separate entries in the source; they are usually repeats but may differ in a detail not shown here. Equal entries are not always repeated. Results filed as inconclusive are left out. A structure can be active in one record and inactive in another. Active and inactive are the calls of the source. Calls come from the whole dose curve; as a rule, active = well fitted inhibition curve with a large enough effect; inconclusive = small, poorly fitted or top-dose-only effect; inactive = no such curve, though single readings can be large or run the other way.
# Target: Cytochrome P450 2D6 (Homo sapiens) (UniProt P10635)
# Experiment: qHTS Assay for Inhibitors and Substrates of Cytochrome P450 2D6 (AID 891); note: nearly all actives have a fitted effect of over 60% in size;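 for activity change, negative = inhibition: luciferin methyl ether substrate demethylated by CYP2D6 with NADPH regeneration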
# Conditions: recombinant CYP2D6, luciferin-ME EGE luminescence; series mostly up to 57.1 µM; activity change, negative = inhibition: at the top concentration
# How it was run: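 Luminescent read-out of luciferin formed by 5 nM human CYP2D6 demethylating 30 uM Luciferin-ME EGE (Km level) over 60 min at room temperature after NADPH regeneration addition. Data normalized to full inhibition by 1.43 uM quinidine.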
# % is set by controls: 0 for no effect and ±100 for the full control effect; potency is the fitted concentration of half-maximal effect.
# Chain of Cytochrome P450 2D6 (Homo sapiens) (P10635 whole entry, looked up): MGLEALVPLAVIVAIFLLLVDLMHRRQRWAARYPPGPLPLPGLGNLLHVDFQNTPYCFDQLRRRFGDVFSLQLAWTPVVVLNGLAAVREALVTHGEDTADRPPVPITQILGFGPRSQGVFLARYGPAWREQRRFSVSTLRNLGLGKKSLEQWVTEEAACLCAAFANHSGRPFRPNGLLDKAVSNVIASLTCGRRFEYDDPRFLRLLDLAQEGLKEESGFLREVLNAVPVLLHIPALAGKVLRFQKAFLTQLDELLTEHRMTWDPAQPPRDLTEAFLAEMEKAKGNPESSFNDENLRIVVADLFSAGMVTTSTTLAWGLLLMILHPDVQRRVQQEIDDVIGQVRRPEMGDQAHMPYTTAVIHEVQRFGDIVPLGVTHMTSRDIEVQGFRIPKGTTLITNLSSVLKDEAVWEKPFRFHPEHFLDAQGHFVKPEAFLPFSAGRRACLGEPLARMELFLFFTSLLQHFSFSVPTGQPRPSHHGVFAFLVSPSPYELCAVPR
Compound,Potency,"activity change, negative = inhibition"
CN(C)CCCc1cc(C(=O)Nc2ccc(-c3ccncc3)cc2)ccc1O,5.01 µM (active),–
CCSC(=N)N,3.98 µM (active),–
O=C1Cc2c([nH]c3ccc(Br)cc23)-c2ccccc2N1,inactive and 398 nM (active),–
C=C1C(=O)O[C@@H]2[C@H]3O[C@]3(C)CCC=C(C)CC[C@@H]12,–,-4.64% (inactive)
Fc1ccc(CN(C2=NCCN2)c2c(Cl)cccc2Cl)cc1,1.26 µM (active),–
